Some test systems named below: DU-145 prostate; K-562 leukemia; MALME-3M melanoma; MDA-MB-231 breast; RXF 393 renal; SF-268 CNS; SF-295 CNS; SF-539 CNS; UACC-257 melanoma; M14 melanoma.
Holding throughout (assay): NCI-60 one-dose screen, 48 h (100 = growth as untreated, 0 = no growth, -100 = all killed)
What all share (details): 10 µM unless noted

The panel holds about 83,000 compounds, 20% with a hit somewhere; the sample as a whole holds those more often.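 Compound tested at a single concentration for 48 hours in 96-well plates; a percent growth value below 10 was scored as active.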 Unmarked numbers belong to inactive results. Calls of active or inactive are those of the source.

On to `COc1ccc(-c2cn(-c3cc(OC)c(OC)c(OC)c3)c(=O)n2C(C)=O)cc1`, for which the growth in the test on DU-145 prostate is 106%; in the test on K-562 leukemia, 61.7%; in the test with MALME-3M melanoma, 90.6%; in the test with MDA-MB-231 breast it was 76.7%; in the test with RXF 393 renal, 109%; with SF-268 CNS it was 107%. In addition, the growth in the test with SF-295 CNS is 78.6%; in the test on SF-539 CNS it was 97%; in the test with UACC-257 melanoma, 82%; with M14 melanoma it was 92.6%.

In the case of `Cn1cccc1C(=O)C1C(c2cccc([N+](=O)[O-])c2)C2C3CCCCC3CN2C12C(=O)Nc1ccc(Cl)cc12` (stereo not given), the growth in the test on DU-145 prostate was 38.7%; in the test with K-562 leukemia it was 33.4%; in the test on MALME-3M melanoma, 68.1%; in the test with MDA-MB-231 breast, 55.6%; in the test on RXF 393 renal it was -16.8% (active); in the test with SF-268 CNS, 52.3%. The growth is 82.3% with SF-295 CNS, 77.2% in the test with SF-539 CNS, 70.7% with UACC-257 melanoma and 52.4% in the test with M14 melanoma.

In the case of `CCOC(=O)c1cc(-c2ccc([N+](=O)[O-])cc2)n(-c2ccc(C(=O)O)c(O)c2)c1C`, the growth in the test on DU-145 prostate was 88.6%; in the test on K-562 leukemia, 45.1%; with MALME-3M melanoma, 80.6%; in the test with MDA-MB-231 breast, 80.7%; in the test on RXF 393 renal, 39%; with SF-268 CNS it was 85.8%. The growth is 69.8% in the test on SF-295 CNS, 85.4% in the test on SF-539 CNS, 46.2% in the test on UACC-257 melanoma and 90% in the test on M14 melanoma.

`CCNC(=O)c1[nH]cc(-c2ccccc2)c1-c1cc(OC)c2c(c1OC)OCO2`: the growth was 112% with DU-145 prostate; 94% in the test on K-562 leukemia; 110% with MALME-3M melanoma; 97.2% in the test with MDA-MB-231 breast; 102% in the test with RXF 393 renal; 97.6% in the test on SF-268 CNS. Also, the growth is 100% in the test on SF-295 CNS, 102% with SF-539 CNS, 102% with UACC-257 melanoma and 95.8% with M14 melanoma.

For the compound `O=C(CCc1nnc(Cn2cnc3nc[nH]c3c2=O)o1)c1nc2ncccc2[nH]1`, the growth was 108% with DU-145 prostate; 99.7% in the test with K-562 leukemia; 97.5% with MALME-3M melanoma; 94.7% with MDA-MB-231 breast; 102% in the test on RXF 393 renal; 96.1% with SF-268 CNS. The growth with SF-295 CNS was 101%; with SF-539 CNS, 95%; in the test on UACC-257 melanoma it was 105%; in the test with M14 melanoma, 96.5%.

Consider `CCCCN1C(=O)/C(=c2\sc3n(c2=O)C2C(NN=3)N(CC)C(=O)N2CC)c2ccccc21` (stereo not given), for which the growth was 8.48% (active) with DU-145 prostate; 5.85% (active) with K-562 leukemia; 36.4% in the test on MALME-3M melanoma; 8.32% (active) in the test with MDA-MB-231 breast; -29.5% (active) in the test on RXF 393 renal; 42.5% with SF-268 CNS. Further, the growth is 2.37% (active) in the test with SF-295 CNS, -40.4% (active) in the test with SF-539 CNS, -9.63% (active) in the test with UACC-257 melanoma and 6.24% (active) in the test with M14 melanoma.

Turning to `COc1ccccc1NC(=O)Cn1cc(CN2CCN(c3ccnc4cc(Cl)ccc34)CC2)nn1`, the growth is 106% in the test on DU-145 prostate; 83.8% with K-562 leukemia; 106% with MALME-3M melanoma; 82.3% in the test with MDA-MB-231 breast; 85.8% with RXF 393 renal; 84% in the test on SF-268 CNS. Also, the growth in the test with SF-295 CNS was 100%; in the test on SF-539 CNS it was 99.3%; in the test on UACC-257 melanoma, 106%; with M14 melanoma, 106%.

For the compound `O=C(Nc1cccnc1Nc1ccc(F)cc1)c1cn(Cc2cccc(Oc3ccccc3)c2)nn1`, the growth was 84.5% with DU-145 prostate; 18.8% with K-562 leukemia; 60.9% with MALME-3M melanoma; 61.1% with MDA-MB-231 breast; 74.2% with RXF 393 renal; 54.8% in the test on SF-268 CNS. Also, the growth in the test with SF-295 CNS is 67.7%; in the test on SF-539 CNS it was 63.7%; in the test with UACC-257 melanoma, 87.4%; in the test with M14 melanoma it was 37.1%.

As for `CCN1C(=O)N(CC)C2C1NN=c1s/c(=C\c3cccc([N+](=O)[O-])c3)c(=O)n12` (stereo not given), the growth in the test with DU-145 prostate was 8.55% (active); in the test on K-562 leukemia, 10.5%; in the test on MALME-3M melanoma, 47.4%; with MDA-MB-231 breast it was 12.4%; in the test on RXF 393 renal it was 31.4%; in the test with SF-268 CNS, 54%. Besides, the growth is 15% in the test with SF-295 CNS, -4.28% (active) in the test on SF-539 CNS, 59.7% with UACC-257 melanoma and 12.2% in the test with M14 melanoma.

With `N#CC1CCc2c(c(-c3cn[nH]c3C(F)(F)F)nc3c(F)cc4[nH]ncc4c23)C1` (stereo not given), the growth in the test on DU-145 prostate is 48.2%; with K-562 leukemia, 36.3%; in the test on MALME-3M melanoma, 18.1%; with MDA-MB-231 breast, 20.3%; with RXF 393 renal, 21.7%; with SF-268 CNS, 23.1%. Also, the growth in the test with SF-295 CNS is 73.8%; in the test with SF-539 CNS, 20.4%; in the test on UACC-257 melanoma, 48.6%; in the test on M14 melanoma it was 18.9%.

`CC(C)NC1CCC(Nc2ccnc3cc(Cl)ccc23)CC1` (stereo not given): the growth with DU-145 prostate is 111%; in the test on K-562 leukemia, 56.3%; in the test with MALME-3M melanoma, 85.4%; with MDA-MB-231 breast, 76.5%; in the test on RXF 393 renal it was 49.2%; with SF-268 CNS, 99.6%. Moreover, the growth in the test with SF-295 CNS is 96.6%; in the test with SF-539 CNS, 97.5%; with UACC-257 melanoma it was 88.6%; in the test with M14 melanoma it was 93.2%.

With `COc1ccc2[nH]cc(-c3nc(-c4cn(C)c5c(Cl)nccc45)cs3)c2c1`, the growth in the test with DU-145 prostate was 40.7%; with K-562 leukemia, 17.9%; in the test with MALME-3M melanoma, 72.1%; in the test on MDA-MB-231 breast it was 48.2%; in the test with RXF 393 renal it was 32.5%; with SF-268 CNS it was 73%. For the same compound, the growth with SF-295 CNS is 37.9%; with SF-539 CNS, 23.3%; in the test on UACC-257 melanoma, -33% (active); in the test on M14 melanoma, 14%.

For `O=C(CN1C(=O)CCC1=O)Nc1ncc(Cc2ccc(F)cc2)s1`, the growth in the test with DU-145 prostate was 106%; in the test on K-562 leukemia it was 98.5%; in the test with MALME-3M melanoma, 99.8%; in the test on MDA-MB-231 breast, 97.4%; in the test with RXF 393 renal, 109%; in the test on SF-268 CNS, 91.2%. Moreover, the growth in the test with SF-295 CNS is 99.3%; in the test on SF-539 CNS it was 98.7%; in the test on UACC-257 melanoma, 98.5%; in the test with M14 melanoma, 103%.
